Activity calls are given as the source filed them.

Data on 8 compounds can be found in PubChem BioAssay.

Test [1] deals with Plasmodium falciparum Sir2 (PF13_0152, Sir2A). In words: pfSir2 binders on small-molecule microarrays, primary screen, biochemical, small-molecule microarray, 635 nm fluorescence (AID 1098).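 Also: score merges spot fluorescence intensity with its signal-to-noise ratio.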 Conditions: small-molecule microarray binding, fluorescence 635 nm; higher = more signal.
Test [2] in a line: small-molecule microarray binders of probe aDKK1, primary screen, biochemical, biotinylated probe, 635/667 nm fluorescence (AID 1099).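 Also: score merges 667nm spot fluorescence with signal to noise across triplicate slides.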 Conditions: higher = more signal.
A short description of test [3]: small-molecule microarray binders of probe aCHRDL2, primary screen, biochemical, biotinylated probe, 635/667 nm fluorescence (AID 1100). Conditions: higher = more signal.
Test [4] is described as follows: splicing luciferase reporter signal modulators, primary screen, spliceosome inhibition project, cell-based, HEK293, splice +/- reporter (AID 1101).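 Also: HEK293 cells carrying a splicing-competent luciferase reporter gene; test concentration not given here.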 Conditions: luminescence, 24 h, higher = more signal, called active from +8 up or from −8 down. On the technique in general: Reporter assays use an easily measured gene product as a stand-in for the process of interest.

In test [5] the target is Fibroblast growth factor 10 (Homo sapiens) (UniProt O15520). In words: FGF10 binders on small-molecule microarrays, primary screen, biochemical, small-molecule microarray, 635 nm fluorescence (AID 1102). The note with it: FGF10 binding, fluorescence 635 nm, higher = more signal.
Chain of Fibroblast growth factor 10 (Homo sapiens) (O15520 whole entry, looked up): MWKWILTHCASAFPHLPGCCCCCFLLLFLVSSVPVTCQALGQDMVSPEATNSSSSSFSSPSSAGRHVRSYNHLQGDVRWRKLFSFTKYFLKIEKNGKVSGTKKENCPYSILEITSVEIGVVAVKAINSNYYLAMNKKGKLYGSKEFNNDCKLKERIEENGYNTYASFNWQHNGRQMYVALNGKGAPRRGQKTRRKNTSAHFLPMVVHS
The subject of test [6] is glycogen synthase kinase-3 (GSK3A per assay name; protocol says GSK3B). In words: GSK3 binders on small-molecule microarrays, primary screen, biochemical, small-molecule microarray, 635 nm fluorescence, GSK3A (AID 1103). Also: the record names both GSK3A and GSK3B. The note with it: small-molecule microarray binding, fluorescence 635 nm; higher = more signal.
For test [7], the target named is Epidermal growth factor receptor (Homo sapiens) (UniProt P00533). Kind of test: EGFR binders on small-molecule microarrays, primary screen, biochemical, small-molecule microarray, 635 nm fluorescence (AID 1104).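 Also: score merges 667 nm emission intensity with spot signal to noise over triplicate slides.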 The note with it: EGFR binding, higher = more signal.
Chain of Epidermal growth factor receptor (Homo sapiens) (P00533 whole entry, looked up): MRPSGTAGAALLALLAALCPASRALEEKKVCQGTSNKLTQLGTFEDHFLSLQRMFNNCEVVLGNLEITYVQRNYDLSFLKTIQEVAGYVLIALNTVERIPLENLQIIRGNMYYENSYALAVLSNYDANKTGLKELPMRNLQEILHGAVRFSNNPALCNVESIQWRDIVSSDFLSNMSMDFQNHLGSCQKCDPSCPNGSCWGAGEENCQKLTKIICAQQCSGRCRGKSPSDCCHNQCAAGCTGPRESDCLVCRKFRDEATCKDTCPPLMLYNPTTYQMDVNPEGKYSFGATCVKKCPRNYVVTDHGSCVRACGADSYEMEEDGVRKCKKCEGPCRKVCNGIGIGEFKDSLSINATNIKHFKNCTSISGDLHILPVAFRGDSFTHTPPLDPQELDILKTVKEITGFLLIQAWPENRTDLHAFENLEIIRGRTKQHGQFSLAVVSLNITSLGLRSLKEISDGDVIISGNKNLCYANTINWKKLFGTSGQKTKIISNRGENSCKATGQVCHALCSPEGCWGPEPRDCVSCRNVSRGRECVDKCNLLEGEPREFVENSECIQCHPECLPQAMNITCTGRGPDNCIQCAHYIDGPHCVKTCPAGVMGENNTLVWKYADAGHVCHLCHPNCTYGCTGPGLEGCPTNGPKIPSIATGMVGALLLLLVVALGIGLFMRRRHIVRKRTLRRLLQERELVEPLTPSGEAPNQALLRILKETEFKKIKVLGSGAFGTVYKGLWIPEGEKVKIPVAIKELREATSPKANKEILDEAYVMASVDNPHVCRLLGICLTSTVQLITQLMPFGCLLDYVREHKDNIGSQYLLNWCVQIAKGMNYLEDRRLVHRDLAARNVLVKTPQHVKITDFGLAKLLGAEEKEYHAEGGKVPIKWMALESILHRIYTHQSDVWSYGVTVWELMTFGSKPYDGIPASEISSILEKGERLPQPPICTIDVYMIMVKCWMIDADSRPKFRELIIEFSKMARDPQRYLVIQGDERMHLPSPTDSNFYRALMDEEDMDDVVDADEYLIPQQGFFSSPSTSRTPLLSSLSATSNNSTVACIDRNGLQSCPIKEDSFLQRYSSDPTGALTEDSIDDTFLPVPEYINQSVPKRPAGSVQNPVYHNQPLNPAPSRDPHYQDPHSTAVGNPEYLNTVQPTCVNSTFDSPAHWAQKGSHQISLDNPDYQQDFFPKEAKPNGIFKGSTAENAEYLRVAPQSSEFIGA
For test [8], the target named is Follistatin-related protein 3 (Homo sapiens) (UniProt O95633). In words: FSTL3 binders on small-molecule microarrays, primary screen, biochemical, small-molecule microarray, 635 nm fluorescence (AID 1105).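 Also: score merges emission near 667 nm and signal to noise per printed spot across three slides.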 Conditions: FSTL3 binding, higher = more signal.
Chain of Follistatin-related protein 3 (Homo sapiens) (O95633 whole entry, looked up): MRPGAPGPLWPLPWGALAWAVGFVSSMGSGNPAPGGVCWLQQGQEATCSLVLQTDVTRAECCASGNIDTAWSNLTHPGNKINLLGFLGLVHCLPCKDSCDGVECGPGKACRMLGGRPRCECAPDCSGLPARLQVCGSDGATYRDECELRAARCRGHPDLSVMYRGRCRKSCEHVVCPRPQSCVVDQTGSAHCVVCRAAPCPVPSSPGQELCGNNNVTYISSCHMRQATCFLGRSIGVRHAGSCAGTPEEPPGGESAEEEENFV
Test [9] addresses Dickkopf-related protein 1 (Homo sapiens) (UniProt O94907). In words: DKK1 binders on small-molecule microarrays, primary screen, biochemical, small-molecule microarray, 635 nm fluorescence scan (AID 1106).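 Also: score merges emission near 667 nm with signal to noise over three replicate slides.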 The note with it: DKK1 binding, higher = more signal.
The test system of test [10] is Inhibin beta A chain (activin A). In words: INHBA (activin A) binders on microarrays, primary screen, biochemical, small-molecule microarray, 635 nm fluorescence scan (AID 1107).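 Also: mouse activin A protein probed at 4.33 µg/mL on printed slides; score merges bound-protein fluorescence near 667 nm with spot signal-to-noise.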 The note with it: small-molecule microarray binding, higher = more signal.
For test [11], the system named is Human papillomavirus type 1a protein E7 (residues 44-93). Kind of test: HPV1a E7 fragment binders on microarrays, primary screen, biochemical, small-molecule microarray, residues 44-93, 635 nm fluorescence (AID 1108).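 Also: E7 fragment applied at 1 µg/mL in TBST for 1 h at 4 C; score combines spot fluorescence with its signal to noise ratio.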 Conditions: small-molecule microarray binding, fluorescence 635 nm; higher = more signal.
A short description of test [12]: modulators of HCV replicon luciferase signal, primary screen, HCV replication inhibitor project, Huh7 cells, luciferase reporter (AID 1109).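 Also: huh7 hepatoma cells harbouring a luciferase neomycin HCV replicon reporter; luciferase luminescence as measure of HCV replicon replication; test concentration not given here.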 Conditions: 48 h, higher = more signal. (In antiviral work, replicon cells carry a viral genome segment that copies itself.)
In test [13] the target is Left-right determination factor 2 (Homo sapiens) (UniProt O00292). Kind of test: LEFTY2 binders on small-molecule microarrays, primary screen, biochemical, small-molecule microarray, 635 nm fluorescence scan (AID 1110). Conditions: LEFTY2 binding, higher = more signal.
Chain of Left-right determination factor 2 (Homo sapiens) (O00292 whole entry, looked up): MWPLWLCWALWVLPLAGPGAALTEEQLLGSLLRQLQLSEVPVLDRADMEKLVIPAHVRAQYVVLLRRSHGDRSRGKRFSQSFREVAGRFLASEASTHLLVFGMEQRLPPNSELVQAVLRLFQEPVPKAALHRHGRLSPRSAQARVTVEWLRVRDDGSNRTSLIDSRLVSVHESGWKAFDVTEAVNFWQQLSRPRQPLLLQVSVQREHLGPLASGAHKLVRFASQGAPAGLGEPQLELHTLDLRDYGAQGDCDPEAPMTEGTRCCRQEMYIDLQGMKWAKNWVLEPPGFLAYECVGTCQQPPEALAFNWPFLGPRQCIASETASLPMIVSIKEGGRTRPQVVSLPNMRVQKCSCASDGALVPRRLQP
In test [14] the target is Calmodulin-1 (Homo sapiens) (UniProt P0DP23). In words: CALM1 binders on microarrays, EGTA buffer, profiling panel, biochemical, small-molecule microarray, Cy5-labelled CALM1 (AID 1111).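 Also: labelled calmodulin applied in Tris saline Tween buffer holding calcium plus EGTA and DTT.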 Conditions: Cy5-CALM1 binding fluorescence, higher = more signal.
The target is the same in test [15]. In words: calcium-bound CALM1 binders on microarrays, profiling panel, artefact control for SMM control-protein annotation, biochemical, small-molecule microarray, Cy5-labelled CALM1, plus calcium (AID 1112).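 Also: score merges spot fluorescence with signal to noise from triplicate slides.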 Conditions: Cy5-CALM1 binding fluorescence, higher = more signal.
Test [16] is described as follows: small-molecule microarray binders of probe aWnt5a, primary screen, biochemical, biotinylated probe, 635/667 nm fluorescence (AID 1113).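 Also: score merges 667 nm fluorescence intensity with signal-to-noise per printed feature.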 Conditions: higher = more signal.
Test [17] is described as follows: small-molecule microarray binders of probe aShh, primary screen, biochemical, biotinylated probe, 635/667 nm fluorescence (AID 1114).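 Also: probe is biotin-labelled aShh protein from a stem cell growth factor screen; measures binding of labelled protein to compounds printed on the slide; score merges feature fluorescence at 667 nm with signal-to-noise.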 The note with it: higher = more signal.
Test [18] can be described thus: small-molecule microarray binders of probe aNog, primary screen, biochemical, biotinylated probe, 635/667 nm fluorescence (AID 1115).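 Also: probe is biotinylated aNog protein used at 0.15 µg/mL for 1 h at 4 C; z-score combines 667 nm fluorescence of each spot with its signal to noise.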 Conditions: higher = more signal.
Test [19] addresses Torsin-1A-interacting protein 1 (Homo sapiens) (UniProt Q5JTV8). Kind of test: LAP1 binders from COS7 cell lysate, primary screen, small-molecule microarray, 635/667 nm fluorescence (AID 1116). The note with it: COS7-hLAP1 lysate binding, 635 nm fluorescence, higher = more signal.
The target of test [20] is Alpha-bungarotoxin (Bungarus multicinctus) (UniProt P60615). In words: alpha-bungarotoxin binders on microarray, profiling panel, artefact control for SMM control protein annotation, biochemical, small-molecule microarray, Alexa647 label, 635/667 nm fluorescence (AID 1117). Conditions: alpha-BTX-A647 binding fluorescence, higher = more signal.
Chain of Alpha-bungarotoxin (Bungarus multicinctus) (P60615 whole entry, looked up): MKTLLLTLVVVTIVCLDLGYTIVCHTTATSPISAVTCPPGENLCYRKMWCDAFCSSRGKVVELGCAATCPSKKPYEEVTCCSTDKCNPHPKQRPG

Chain of Torsin-1A-interacting protein 1 (Homo sapiens) (Q5JTV8 whole entry, looked up): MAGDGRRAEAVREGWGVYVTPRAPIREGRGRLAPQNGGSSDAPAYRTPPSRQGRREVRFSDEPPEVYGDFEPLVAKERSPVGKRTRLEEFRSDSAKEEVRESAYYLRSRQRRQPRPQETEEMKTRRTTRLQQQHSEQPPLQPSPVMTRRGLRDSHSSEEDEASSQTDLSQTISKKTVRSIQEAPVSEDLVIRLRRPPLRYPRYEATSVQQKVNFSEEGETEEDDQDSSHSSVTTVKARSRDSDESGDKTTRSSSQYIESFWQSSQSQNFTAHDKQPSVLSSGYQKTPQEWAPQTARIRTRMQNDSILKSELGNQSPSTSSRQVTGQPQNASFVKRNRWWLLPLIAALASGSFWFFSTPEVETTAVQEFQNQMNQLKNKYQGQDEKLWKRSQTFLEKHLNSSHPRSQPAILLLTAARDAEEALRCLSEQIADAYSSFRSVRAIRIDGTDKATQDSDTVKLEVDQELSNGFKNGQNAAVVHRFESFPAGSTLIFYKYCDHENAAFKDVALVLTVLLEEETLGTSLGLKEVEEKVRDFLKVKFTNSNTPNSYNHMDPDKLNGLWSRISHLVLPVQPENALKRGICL
Chain of Dickkopf-related protein 1 (Homo sapiens) (O94907 whole entry, looked up): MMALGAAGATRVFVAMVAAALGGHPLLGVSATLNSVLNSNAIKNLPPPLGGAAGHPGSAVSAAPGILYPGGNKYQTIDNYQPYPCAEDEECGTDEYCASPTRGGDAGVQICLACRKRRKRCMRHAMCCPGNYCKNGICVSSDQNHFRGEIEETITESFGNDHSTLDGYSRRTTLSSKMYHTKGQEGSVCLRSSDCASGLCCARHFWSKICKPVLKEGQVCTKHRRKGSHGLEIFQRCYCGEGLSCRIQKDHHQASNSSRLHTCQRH

`C=C(COC)/C(=C/C[C@@H](OC(=O)c1ccncc1)c1ccccc1OCCO)c1cnc2ccccc2c1`: the composite z-score in test [1] is 0.247; in test [2] it was -0.0501; in [3], 0.0321; in test [5] it was 1.47; in test [6], 1.29; in test [7], 1.3. The composite z-score in test [8] was found to be 1.59; in [9] it was 0.651; in test [10], 1.61; in test [11] it was 1.24; in [13], 1.14; in [14], 0.528. Further, the composite z-score in test [15] is -0.469; in test [16] it was 0.067; in test [17], 0.111; in test [18], 0.361; in [19] it was 1.47; in [20] it was 2.96. The z-score in test [4] was 0.488 (inactive); in test [12] it was -2.8.

`OCCCc1cc[n+](Cc2cc3c(cc2Br)OCO3)cc1`: the composite z-score in test [1] is -0.837; in test [2], -0.0013; in [3] it was 0.706; in test [5], -0.741; in test [6], -1.84; in test [7], -1.15. Also, the composite z-score in test [8] was -0.725; in test [9], -0.625; in test [10], 0.783; in test [11], -0.945; in [13], -1.12; in [14], -1.81. For the same compound, the composite z-score in test [15] is 0.172; in test [16] it was -0.147; in test [17], -0.207; in [18], -0.172; in [19], -0.81; in test [20] it was -2.04. Moreover, the z-score in test [4] is 0.341 (inactive); in test [12] it was 1.05.

On to `CC(C)c1ccc(NN2C(C(O)C3=C[C@H]4C[C@@H](C3)C4(C)C)C=CC3C(=O)N(c4ccccc4)C(=O)C32)cc1` (stereo not given in full), for which the composite z-score in test [1] amounted to 0.969; in test [2], 0.886; in test [3] it was 0.665; in test [5], 0.409; in test [6], 0.577; in [7] it was 0.366. Also, the composite z-score in test [8] is 0.827; in test [9], 0.245; in test [10], 0.829; in test [11] it was 0.796; in [13], 0.368; in [14], 2.46. In addition, the composite z-score in test [15] was 0.977; in test [16] it was 0.0403; in test [17], 0.907; in test [18], 2.06; in [19], 1.54; in test [20] it was 1.64. In addition, the z-score in [4] is -0.0409 (inactive); in test [12], -0.637.

On to `[N-]=[N+]=NCc1ccccc1C[C@@]1(C(=O)NCCN2CCOCC2)N=C(c2ccc(OCCCO)cc2)O[C@@H]1c1ccccc1`, for which the composite z-score in [1] was 0.365; in [2] it was 0.809; in test [3], 0.996; in test [5], 0.486; in test [6] it was -0.0659; in test [7] it was -0.883. For the same compound, the composite z-score in test [8] was -0.192; in test [9], -0.342; in [10], 0.293; in test [11], 1.39; in test [13] it was -0.58; in test [14], 1.26. For the same compound, the composite z-score is 0.683 in test [15]; 0.0391 in test [16]; 0.358 in test [17]; 0.35 in [18]; 1.06 in test [19]; 1.19 in test [20]. Moreover, the z-score is 0.995 (inactive) in test [4] and -2.6 in [12].

`COCCOC(=O)N1C(=O)[C@@]2(c3ccccc31)[C@H](C(=O)Nc1nc3ccccc3s1)[C@H]1C(=O)O[C@H](c3ccccc3)[C@H](c3ccccc3)N1[C@@H]2c1ccccc1OCCO`: the composite z-score in [1] was determined as 1.53; in test [2] it was 0.114; in [3], 0.653; in test [5], 0.906; in test [6], 0.783; in test [7] it was 0.209. In addition, the composite z-score was found to be 0.678 in test [8]; 0.0159 in test [9]; 0.769 in [10]; 1.41 in [11]; 0.146 in test [13]; 1.51 in test [14]. Further, the composite z-score in test [15] is 0.476; in test [16], -0.0685; in test [17], -0.225; in test [18], 0.36; in test [19] it was 0.429; in [20], 1.72. Also, the z-score in test [4] was -0.794 (inactive); in test [12], -1.83.

Turning to `Cc1ccc(S[C@]2(C(=O)NCc3ccccc3)CC(=O)N(Cc3ccccc3C(F)(F)F)[C@@H]2c2ccc(CO)cc2I)cc1`, the composite z-score in test [1] is 1.62; in test [2], 0.211; in test [3] it was 0.831; in [5] it was -0.557; in test [6] it was -0.498; in test [7], -1.3. Also, the composite z-score in test [8] was -0.793; in [9], -0.749; in test [10] it was 1.07; in [11], -0.565; in test [13], -0.916; in test [14] it was -0.348. In addition, the composite z-score in test [15] was 0.549; in [16], -0.124; in test [17], -0.334; in [18], 0.389; in test [19], 0.662; in [20], -0.593. In addition, the z-score in test [4] is -0.494 (inactive); in test [12] it was -1.64.

`COCCCNC(=O)[C@@]1(Cc2ccccc2I)c2ccccc2C(=O)N(C2CCCCC2)[C@H]1c1ccc(CO)cc1`: the composite z-score in test [1] was 1.25; in [2], 0.015; in test [3], 0.445; in [5], 0.973; in test [6], 0.681; in test [7], -0.0802. Moreover, the composite z-score is 0.0553 in test [8]; 0.249 in test [9]; 0.123 in test [10]; 1.13 in test [11]; -0.418 in test [13]; 0.634 in [14]. Besides, the composite z-score in [15] was 0.305; in test [16], -0.0061; in test [17] it was 0.313; in test [18] it was -0.417; in test [19], 1.57; in [20], 1.19. In addition, the z-score in test [4] is -0.235 (inactive); in [12] it was -1.45.

As to `O=C1O[C@@H](c2ccccc2)[C@@H](c2ccccc2)N2[C@@H](c3ccc(OCCO)cc3)[C@]3(C(=O)Nc4ccc(C#CC5=CCCCC5)cc43)[C@@H](C(=O)Nc3nc4ccccc4s3)[C@H]12`, the composite z-score is 1.63 in [1]; -0.127 in [2]; -1.13 in [3]; 1.01 in test [5]; 0.489 in test [6]; 0.554 in [7]. Moreover, the composite z-score in test [8] was 0.0685; in test [9], -0.188; in [10] it was -0.289; in test [11] it was 0.597; in test [13], -0.005; in test [14], 0.516. In addition, the composite z-score in [15] was -0.188; in [16] it was 0.0243; in test [17] it was -0.708; in [18], 0.704; in test [19], 0.0065; in [20], 0.4. The z-score was -0.61 (inactive) in [4] and -1.88 in test [12].
